PLAP activator – activates human placental alkaline phosphatase; P05187; purified PLAP enzyme, luminescent substrate read-out; stronger effect = higher value; activation fold at 20 µM; actives 1.2% (n = 96,000); AID 696; in the data active means activation fold above about 2
CYP2C19 inh – inhibitors of human CYP2C19. P33261. CYP2C19 Supersomes, luciferin-H EGE luminescence, 30 min. inhibition, % at 5 µM. actives 21% (n = 96,000). AID 778;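 active means CYP2C19 inhibition above a set limit at 5 µM in the primary screen, cut at about 50% in these data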;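 further: plate controls were negative control wells for no effect and 2.5 mM tranylcypromine positive control for full effect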
Target sequence (P33261 whole entry, looked up): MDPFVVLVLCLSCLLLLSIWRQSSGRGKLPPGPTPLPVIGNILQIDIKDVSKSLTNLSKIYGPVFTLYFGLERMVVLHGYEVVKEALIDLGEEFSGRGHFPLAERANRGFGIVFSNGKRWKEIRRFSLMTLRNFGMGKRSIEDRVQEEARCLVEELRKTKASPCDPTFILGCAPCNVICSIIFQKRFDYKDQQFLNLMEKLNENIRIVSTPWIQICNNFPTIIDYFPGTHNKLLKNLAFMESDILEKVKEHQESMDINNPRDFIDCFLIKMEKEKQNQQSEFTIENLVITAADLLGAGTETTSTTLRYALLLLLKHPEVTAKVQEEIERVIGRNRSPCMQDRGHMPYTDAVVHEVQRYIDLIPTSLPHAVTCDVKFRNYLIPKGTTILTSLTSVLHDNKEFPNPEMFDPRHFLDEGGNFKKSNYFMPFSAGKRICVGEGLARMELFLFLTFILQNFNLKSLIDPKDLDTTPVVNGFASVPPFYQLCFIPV
CYP2C9 inh – human CYP2C9 inhibition | P11712 | CYP2C9 Supersomes, luciferin-H conversion, luminescence | inhibition, % at 5 µM | actives 20% (n = 96,000);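 active means blocking of liver enzyme CYP2C9 beyond about 50% at 5 µM, limit read from the data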
CYP2C19 act – cytochrome P450 2C19 (human) activation | 96,000 tested, under 10 active | P33261 | AID 1025 | recombinant CYP2C19, luciferin-H EGE luminescence; stronger effect = higher value; 0 = fully inhibited enzyme, 1 = untreated enzyme | activation factor at 5 µM;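 active means activation factor of at least 2 at 5 µM in the primary screen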;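 further: 0 = wells with 2.5 mM tranylcypromine and 1 = vehicle-only wells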
CYP2C9 activ – increases human cytochrome P450 2C9 activity; P11712; activation factor at 5 µM; recombinant CYP2C9, luciferin-H conversion, luminescence; stronger effect = higher value; factor 1 = untreated enzyme, 0 = blocked; actives 1.4% (n = 96,000);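 active means activation factor of 2 or more for CYP2C9 at a 5 µM dose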;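 further: 0 = sulfaphenazole-blocked wells and 1 = vehicle-only wells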
* marks the source's active call; other numbers are inactive results; . = no result shown. Sampled rows, rich in hits. Any-hit rate of the full collection: about 31%.

SMILES	PLAP activator	CYP2C19 inh	CYP2C9 inh	CYP2C19 act	CYP2C9 activ
Cc1nc(NC(=O)c2ccccc2)sc1-c1csc(Nc2ccc(F)cc2)n1	1	78*	-87	0.2	1.9
O=C(O)Cn1c(=O)cnc2ccccc21	0.8	-21	10	1.2	0.9
CCN(CC)c1ccc2cc(C(=O)Nc3ccccn3)c(=O)oc2c1	1.1	45	57*	0.5	0.4
CCC(=O)Nc1ccc(-c2nnc(SCC(=O)Nc3nccs3)n2C)cc1	1.1	7	15	0.9	0.9
CS(=O)(=O)N1CCc2cc(S(=O)(=O)Nc3ccc4c(c3)OCCO4)ccc21	1.1	99*	47	0	0.5
CCCCCc1cc(O)c2c(C)cc(=O)oc2c1	1.1	70*	59*	0.3	0.4
COc1ccc(C)cc1NC(=O)c1ccc2c(c1)OCO2	0.5	86*	-76	0.1	1.8
O=C(CN1C(=O)COc2ccccc21)N1CCc2ccccc21	0.8	57*	42	0.4	0.6
COc1cc2[nH]c(=O)n(Cc3ccccc3Cl)c(=O)c2cc1OC	1.2	16	28	0.8	0.7
Oc1ccccc1N1CCN(c2ncccn2)CC1	0.9	84*	86*	0.2	0.1
CCOc1cc(CNc2ccc3cn[nH]c3c2)ccc1OC	1.4	88*	75*	0.1	0.3
O=C(NN1C(=O)c2ccc3c4c(ccc(c24)C1=O)CC3)c1ccc(Br)cc1	1.1	-14	-252	1.1	3.5*
Cc1ccc(OCC(O)CNS(=O)(=O)c2ccccc2C(=O)N2CCCCC2)cc1 (centres undefined)	1.4	17	47	0.8	0.5
COc1ccccc1C(=O)Nc1ccc(S(=O)(=O)N2CCc3ccccc32)cc1	1.9	73*	89*	0.3	0.1
Cc1onc(-c2ccccc2)c1C(=O)NCc1ccc2c(c1)OCO2	1	92*	57*	0.1	0.4
CCOC(=O)CSc1nc2ccccc2n1C(=O)OCC	0.9	42	35	0.6	0.7
Cn1cc(C(=O)c2ccc(Cl)cc2Cl)cc1C(=O)O	1	-7	6	1.1	0.9
CSc1nsc(SC)c1NC(=O)OCc1ccccc1	1	89*	28	0.1	0.7
O=C(c1ccc(F)cc1)N1CCC(N2CCCCCC2)CC1	1.6	3	2	1	1
COc1cccc(C(=O)c2c[nH]c(C(=O)NCc3ccco3)c2)c1	0.9	2	24	1	0.8
N=c1n(CCN2CCOCC2)c2ccccc2n1CC(O)COc1ccccc1 (centres undefined)	0.9	-11	-10	1.1	1.1
Cc1cc(NC(=O)c2cc(Cl)ccc2Cl)no1	1	7	-8	0.9	1.1
COc1ccc(NC(=O)CN(C2CCCCC2)S(C)(=O)=O)cc1OC	1.1	50*	35	0.5	0.7
COc1cc(OC)cc(C(=O)N2CCN(Cc3ccccc3C(F)(F)F)CC2)c1	1.4	78*	30	0.2	0.7
O=C(CCCSc1nc2ccccc2[nH]1)NCc1ccco1	0.9	17	-102	0.8	2*
SMILES	PLAP activator	CYP2C19 inh	CYP2C9 inh	CYP2C19 act	CYP2C9 activ
Nc1ccc(SC(F)(F)F)cc1C(=O)c1ccccc1	0.7	32	33	0.7	0.7
CNC(=S)NNC(=O)Cc1ccc(OC)c(OC)c1	2.1*	-20	-20	1.2	1.2
CCCCc1nc(NCc2ccccc2)c(C#N)c2c1COC(C)(C)C2	0.8	2	28	1	0.7
CCc1cccc(NC(=O)Cc2cn(C)c3ccccc23)c1	0.9	38	-180	0.6	2.8*
Cc1cc(C(=O)OCC(=O)Nc2cccc(S(=O)(=O)N3CCOCC3)c2)c(C)o1	1.7	73*	83*	0.3	0.2
CN(C(=O)c1ccc(Cl)cc1)C1=CCCCC1CCC#N (centres undefined)	1	64*	15	0.4	0.8
O=C(CNC(=O)c1ccco1)NCC(=O)OCc1cccc(C(=O)Oc2ccccc2)c1	1.2	41	30	0.6	0.7
COc1ccccc1-c1cc(C(F)(F)F)nc(NCc2ccco2)n1	1.1	8	-2	0.9	1
O=C(Nc1cccc(-c2csc(-c3ccccc3)n2)c1)c1cccs1	0.7	51*	91*	0.5	0.1
O=C(Nc1ccccc1)OCCNC(=O)c1cccc(Cl)c1	0.7	93*	87*	0.1	0.1
CCOc1ccccc1NC1c2ccccc2C(=O)N1Cc1ccco1 (centres undefined)	1	63*	19	0.4	0.8
Brc1cccc(OCCn2ccnc2)c1	0.9	93*	64*	0.1	0.4
Cc1cccc(NC(=S)N2CCC(N(C)CC3CCCO3)CC2)c1C (centres undefined)	1	-16	-9	1.2	1.1
Cc1nc(Sc2ccccc2)c(C#N)cc1-c1ccccc1	0.7	58*	70*	0.4	0.3
Cc1n[nH]c(C)c1S(=O)(=O)N(CC(=O)Nc1ccc2c(c1)OCCO2)c1ccc(C(C)C)cc1	2*	44	68*	0.6	0.3
O=C(CSc1nc2ccccc2o1)NCCOc1ccccc1	1	89*	68*	0.1	0.3
OC1(c2cccnc2)CCN(Cc2nnnn2C2CCCCC2)CC1	0.9	26	14	0.7	0.9
COC(=O)CN1C(=O)S/C(=C/c2cc(C)n(C)c2C)C1=O	1	23	51*	0.8	0.5
Cc1ccc2nc(SCc3ccc([N+](=O)[O-])cc3)[nH]c2c1	1.2	.	.	.	.
O=C(Nc1cccc(Oc2ccc3c(c2)C(=O)NC3=O)c1)c1ccco1	1.3	14	22	0.9	0.8
Cc1ccc(NC(=O)NCCCc2ccccc2)cc1	1	59*	24	0.4	0.8
CC(=O)Nc1cccc(OCC(=O)NC(C)C(C)C)c1 (centres undefined)	1.2	-10	-35	1.1	1.4
Cn1c(Cc2ccccc2)nnc1SCC(=O)Nc1ccc2c(c1)OCCO2	1.4	75*	74*	0.3	0.3
Cc1ccc(C(C)C)cc1OCCOCCN1CCCC1	0.9	12	-3	0.9	1
Cn1c(=O)c(=O)n(C)c2cc(S(=O)(=O)N3CCC(Cc4ccccc4)CC3)ccc21	0.8	-3	-2	1	1
